Results published in PubChem BioAssay AID1376 (SRMLSC, 2008).
In all, about 220,000 compounds went through this assay and about 530 (0.24%) were called active. For the sample, actives were picked, then their nearest neighbours and some compounds at random. Results with a measured potency or affinity are listed apart. Unmarked numbers belong to inactive results. No stated cut-off is given here; in the data, active means inhibition above about 13%; inconclusive means no clear call, values can overlap the other calls; inactive means below that.

Each compound was assayed against Bifunctional protein GlmU (Mycobacterium tuberculosis (strain ATCC 25618 / H37Rv)) (UniProt P9WMN3) (assay: inhibition of mycobacterial GlmU enzyme – biochemical, glucosamine-1-phosphate acetyltransferase (AID 1376;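 further: 0% = complete reaction with vehicle and 100% = reaction without substrate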)). Conditions: M. tuberculosis GlmU acetyltransferase enzyme assay; stronger effect = higher value;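 tested at 30 µM in the primary screen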.
Chain of Bifunctional protein GlmU (Mycobacterium tuberculosis (strain ATCC 25618 / H37Rv)) (P9WMN3 whole entry, looked up): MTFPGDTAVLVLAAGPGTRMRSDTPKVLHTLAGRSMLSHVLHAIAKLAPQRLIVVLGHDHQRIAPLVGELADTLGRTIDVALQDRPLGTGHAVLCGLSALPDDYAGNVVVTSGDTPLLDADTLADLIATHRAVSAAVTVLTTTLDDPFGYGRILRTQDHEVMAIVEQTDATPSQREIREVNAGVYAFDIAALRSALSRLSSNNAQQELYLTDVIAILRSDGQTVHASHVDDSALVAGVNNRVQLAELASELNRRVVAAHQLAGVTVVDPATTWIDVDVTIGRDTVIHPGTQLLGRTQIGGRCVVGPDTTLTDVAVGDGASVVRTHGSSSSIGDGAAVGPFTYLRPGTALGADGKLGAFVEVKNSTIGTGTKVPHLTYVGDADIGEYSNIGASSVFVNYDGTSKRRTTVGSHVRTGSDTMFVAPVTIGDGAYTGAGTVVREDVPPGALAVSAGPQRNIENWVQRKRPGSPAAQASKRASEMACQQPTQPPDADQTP

Structure (SMILES)	inhibition
O=C(O)/C=C/c1ccc(O)c(O)c1	5.24%
CCOc1ccc2c(c1)C(=O)c1cc(OCC(=O)O)ccc1-2	-3.72%
Oc1ccc(/C=N/N(Cc2ccccc2)c2ccccc2)c(O)c1O	13.5% (active)
Cc1ccc(-n2c(C)cc(/C=c3/sc4nc5ccccc5n4c3=O)c2C)cc1	0.75%
Cn1c(CSCCOc2ccccc2)n[nH]c1=S	-1.84%
CC(C)(C)NCC(O)COc1ccc(Br)cc1 (stereo unspecified)	-5.25%
COc1cccc(/C=N/n2c(-c3ccco3)nc3ccccc3c2=O)c1OC	-2.22%
COc1ccc(Cl)cc1NC(=O)NC(C)C	-2.94%
CCS(=O)(=O)Nc1ccc(C2=NN(C(=S)Nc3ccccc3)C(c3ccco3)C2)cc1 (stereo unspecified)	-0.65%
Cc1cc2nc(=O)c(/C=C3\C=Nc4ccccc43)c(N)n2o1	-5.38%
CCOC(=O)C1CCN(c2c(NCc3ccc(N(C)C)cc3)c(=O)c2=O)CC1	14.4% (active)
CCOC(=O)c1cnc(-n2nc(C)cc2C)nc1Oc1ccc(C#N)cc1	13.1% (active)
CCOC(=O)N1CCN(c2c(NCc3ccc(N(C)C)cc3)c(=O)c2=O)CC1	-1.67%
CC(=O)c1ccc2c(c1)C1C(Cl)C(Sc3ccccc3[N+](=O)[O-])CC1C(C(=O)O)N2 (stereo unspecified)	13.1% (active)
Cc1ccc(NC(=O)/C(C#N)=C/c2ccc(Sc3nc(C)cc(C)n3)o2)cc1	19.7% (active)
COc1ccc(C(=O)Cn2c(=N)n(C)c3ccccc32)cc1	-4.4%
Cc1ccc(C(=O)NCc2ccccn2)cc1Cl	-4.77%
CC(C1CC2CCC1C2)n1c(-c2ccco2)n[nH]c1=S (stereo unspecified)	-2.34%
CCOC(=O)C1=C(C)N(C)C(=O)NC1c1c(C)nn(-c2ccccc2)c1C (stereo unspecified)	-0.97%
c1ccc(CNc2ncnc3c2ncn3C2CCCCO2)cc1 (stereo unspecified)	-1.2%
O=C1CCN(c2ncccc2[N+](=O)[O-])CC1	-2.93%
Nc1nc(CN2CCN(C(c3ccccc3)c3ccccc3)CC2)nc(Nc2ccccc2)n1	-2.82%
CCCc1ccc(C(=O)NC(=O)c2ccccc2O)cc1	2.73%
CC1(C)OC(=O)C(=Cc2ccc(-c3ccc(S(N)(=O)=O)cc3)o2)C(=O)O1	-2.03%

Structure (SMILES)	inhibition
Cc1ccc2nc(C)cc(N/N=C/c3cccnc3)c2c1	-6%
O=C(COc1ccc(Cc2ccccc2)cc1)c1ccc(F)cc1	-3.15%
COc1ccc(/C=N/NC(=O)c2ccc(CN3C(=O)c4cccc5cccc3c45)cc2)cc1O	-5.54%
O=C(O)c1ccc(N=Cc2c(O)n(Cc3ccc(F)cc3)c(=O)[nH]c2=O)cc1	-1%
COc1ccc2c(c1)CCc1c(C(=O)N3CCc4ccccc4C3)noc1-2	5.33%
COc1cc2c(C#N)c(N3CCCCC3)nc(N)c2c(N)n1	-2.38%
Cc1nonc1C(=O)N/N=C/c1cccc(O)c1	-5.8%
COc1ccc(C(=O)NC(=S)Nc2nc(C)cc(C)n2)cc1Br	13.4% (active)
CC1(C)CC(=O)C=C(NNC(=O)c2cccnc2)C1	-2.32%
NC(=O)c1c(NC(NC(=O)c2ccco2)C(=O)c2ccc(Cl)cc2)sc2c1CCCC2 (stereo unspecified)	2%
Cn1c(O)c(C=NC2CC(C)(C)NC(C)(C)C2)c(=O)n(C)c1=O	1.39%
COc1cc2c(cc1O)C(SC)=NC(C)(C)C2	14.9% (active)
COc1cccc(-c2nnc(SCCC(=O)O)n2C)c1	-2.35%
Cc1cc(C)n2nc(SCCOc3ccccc3)nc2n1	-0.25%
COC(=O)c1ccc(S(=O)(=O)N2CCN(C)CC2)n1C	-8.72%
Cc1noc(NS(=O)(=O)c2ccc(N/C=C\C(=O)c3ccc(F)cc3)cc2)c1C	4.6%
O=C(/C=C/c1ccccc1)c1c(O)n(CCc2ccccc2)c(=O)[nH]c1=O	1.89%
O=C(Nc1ccc(Cl)cc1)N1CCN(c2ccccc2)CC1	-0.29%
O=C(Nc1ccon1)c1ccccc1F	-0.14%
Cc1cc(Cl)c(OCCN2C(=O)NC(C)(C)C2=O)c(Br)c1	-1.37%
Nc1ccccc1NC1=CC(=O)CC(c2ccccc2)C1 (stereo unspecified)	2.07%
CN(C)c1ccc(/C=C/c2ccc3ccccc3[n+]2C)cc1	-0.66%
O=C1S/C(=C\c2ccc(Cl)cc2)C(=O)N1CCn1cnnn1	-3.11%
CN1C(=O)C(=Cc2ccc(Sc3ccccc3)o2)C(=O)N(C)C1=O	-2.7%

Structure (SMILES)	inhibition
Cc1c(Cl)cccc1NS(=O)(=O)c1ccc2c(c1)C1C=CCC1C(c1ccc(C(=O)O)cc1)N2 (stereo unspecified)	23.6% (active)
CC(CCc1ccccc1)NC(=O)c1cccc([N+](=O)[O-])c1 (stereo unspecified)	13.1% (active)
CN(Cc1cnn(C)c1)S(=O)(=O)c1cccc([N+](=O)[O-])c1	2.06%
O=C(N/N=C/c1ccc([N+](=O)[O-])o1)c1cc2c(ccc3ccccc32)o1	-4.6%
Cc1cc(N2CCN(C(=O)c3ccco3)CC2)n2nc(-c3cccc(F)c3)cc2n1	-0.85%
CCOc1ccc(Br)cc1S(=O)(=O)N1CCCC1	-3.03%
Cc1nc2nc3c(cn2n1)C(=O)CC(c1ccccc1)C3 (stereo unspecified)	15% (active)
Cn1c(=N)n(CC(=O)c2ccccc2)c2ccccc21	3.23%
CC(=O)N1CCC(=NNC(=O)CSc2cc(C)c(Br)cc2C)CC1	-1.13%
COC(=O)c1ccc(/C=N/N2CCN(Cc3ccc(C)cc3C)CC2)cc1	0.99%
CCOc1ccccc1CN1CCC(CO)(CCOc2ccccc2)CC1	-6.84%
Cc1cccc(NNC(N)=S)c1C	1.37%
Clc1ccc(-c2nnc(-c3ccco3)nc2N2CCCCC2)cc1	-2.38%
CCOc1ccccc1CNc1ccc(O)cc1	12.9% (active)
C=CCOc1ccc(Br)cc1/C=C1/SC(=Nc2ccc(C(=O)O)cc2)NC1=O	15.9% (active)
Cc1ccc(CN2C(=O)N/C(=C\c3cccn3-c3cccc(C(=O)O)c3)C2=O)cc1	7.01%
O=C1c2cccnc2C(=O)N1C1CCCCC1	6.11%
CC(C)Oc1ccc(C2CC(=O)NC3=C2C(=O)CCC3)cc1 (stereo unspecified)	-5.28%
CNCc1nc2ccccc2[nH]1	2.1%
CCOC(=O)CN1C(=O)S/C(=C/c2ccc(O)c([N+](=O)[O-])c2)C1=O	6.11%
Cc1ccc(OCc2ccc(C(=O)Nc3nc4ccccc4n3Cc3ccccc3)o2)c([N+](=O)[O-])c1	-4.38%
CC(C)C(=O)N1CCN(c2ccc(NC(=O)c3cccs3)cc2)CC1	-0.11%
O=[N+]([O-])c1cccnc1Oc1cccnc1	6.22%
Cn1c(SCC(=O)N/N=C/C=C\c2ccco2)nc2ccccc21	-4.83%

Structure (SMILES)	inhibition
Cc1cc(C(=O)N/N=C/c2sc(N3CCOCC3)nc2-c2ccccc2)c(C)o1	6.62%
COc1cc(C(=O)O/N=C(\N)c2ccccn2)cc(OC)c1OC	13.3% (active)
CC(NC(=O)c1ccco1)C(=O)OCc1cccc(Cl)c1 (stereo unspecified)	2.75%
Cc1ccc(N=c2ssnc2Cl)cc1	17.6%
COc1ccc(CN2CCOCC2)c(C)c1C	-2.85%
Cc1[nH]ccc(=O)c1OCc1c(Cl)cccc1Cl	-3.63%
Cc1c(NC(=O)c2ccc3c(c2)C(=O)N(Cc2ccco2)C3=O)cccc1C(=O)O	-0.73%
CCC(C)(C(=O)NC1CCCCC1)N(C)C(=O)c1ccccn1 (stereo unspecified)	14.8% (active)
CCc1c(C)sc(NC(=O)OC)c1C(=O)N1CCOCC1	2.3%
c1ccc(CSc2nnc(-c3cccs3)n2Cc2ccco2)cc1	-1.39%
CC(=O)N(C)N1c2ccccc2CCc2ccccc21	-8.48%
COc1ccc(Br)cc1S(=O)(=O)N1CCOCC1	-4.63%
NC(=O)NNC(=S)Nc1cccc2ccccc12	4.54%
CN1CCN(CCOc2ccc(Cl)c(Cl)c2)CC1	-3.6%
COc1ccc(-c2cc(C(=O)N3CCN(c4ccccc4OC)CC3)no2)cc1OC	-2.36%
CC1CCN(c2ncnc3ccccc23)CC1	2.04%
O=C1/C(=C\c2ccc(Br)o2)Cc2ccccc21	8.39%
CCn1c(-c2ccccc2)ccc(C#N)c1=O	14.1% (active)
O=C(CCC(=O)c1cccs1)Nc1nnc(C2CC2)s1	2.51%
O=C(c1cccs1)N1CCN(c2ncccn2)CC1	-2.05%
C=CCOc1c(CNc2ccc(C(=O)O)cc2)cccc1OCC	-3.36%
CCS(=O)(=O)N1CCC(C(=O)N2CCN(Cc3ccccc3)CC2)CC1	-4.26%
Cc1ccc(N2C(=O)NC(=O)/C(=C\c3ccc([N+](=O)[O-])o3)C2=O)cc1	12.4%
CCOc1ccccc1N1CSC2=C(C#N)C(c3c(OC)ccc4ccccc34)CC(=O)N2C1 (stereo unspecified)	3.43%
